PubChem BioAssay (EPA / NIEHS)
Records with an inconclusive call do not appear. Calls of active or inactive are those of the source. How the source made its calls: active means hit-call score of the fitted dose curve at least 0.9, where 1 is the maximum; inconclusive means response in the unintended direction; inactive means score below 0.9.

How the values were obtained:
[1] = target: bovine Dopamine Receptor (DR), Non-selective Binding, DRD1 (gene 281125) (UniProt Q95136); assay: NVS_GPCR_bDR_NonSelective: NovaScreen (NVS) G Protein-Coupled Receptor Assay for bovine Dopamine Receptor (DR), Non-selective Binding (AID 2283241)
Outline: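 Filter-based radioligand binding with bovine striatal membrane, incubated 1 h; DMSO as negative baseline. Initial duplicate single-point test at 25 uM preceded concentration series for actives.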

[2] = target: Adenosine receptor A1 (Bos taurus) (UniProt P28190); assay: NVS_GPCR_bAdoR_NonSelective: NovaScreen (NVS) G Protein-Coupled Receptor Assay for bovine Adenosine Receptor (AdoR), Non-selective Binding (AID 2283244)
Outline: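 Cell-free binding with membranes from bovine striatum: radioligand displaced by test chemical, read after 1 h by filtration and scintillation. Single-point 25 uM duplicate primary, 50 uM top concentration in follow-up curves, DMSO baseline.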

[3] = target: human Serotonin, 5-Hydroxytryptamine Receptor 2A (5HT2A), HTR2A (gene 3356) (UniProt P28223); assay: NVS_GPCR_h5HT2A: NovaScreen (NVS) G Protein-Coupled Receptor Assay for human Serotonin, 5-Hydroxytryptamine Receptor 2A (5HT2A) (AID 2283249)
Outline: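 Radioligand displacement on human cortex tissue extract, counted by filtration and scintillation 1.5 h post-dosing. Initial single-concentration screen at 25 uM in duplicate, concentration series in follow-up; DMSO as baseline.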

[4] = test system: guinea pig Muscarinic, Peripheral (Mperiperal) Receptor, Non-selective Binding, gene 100379235; assay: NVS_GPCR_gMPeripheral_NonSelective: NovaScreen (NVS) G Protein-Coupled Receptor Assay for guinea pig Muscarinic, Peripheral (Mperiperal) Receptor, Non-selective Binding (AID 2283250)
Outline: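 Screened in duplicate at 25 uM, hits retested in concentration series to 50 uM max, using bladder membrane radioligand displacement from guinea pig. Filtration and scintillation counting 1 h post-dose, fitted relative to DMSO.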

[5] = target: guinea pig Opioid, Kappa 1 Receptor (OpiateK), OPRK1 (gene 100135587) (UniProt P41144); assay: NVS_GPCR_gOpiateK: NovaScreen (NVS) G Protein-Coupled Receptor Assay for guinea pig Opioid, Kappa 1 Receptor (OpiateK) (AID 2283252);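 further: radioligand displacement from kappa opioid receptor in guinea pig cerebellar membranes; active means reduced radioligand binding relative to DMSO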
Outline: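 Radioligand competition binding using guinea pig cerebellum membrane fraction; 2 h exposure; filter radiodetection. Single concentration 25 uM (duplicate), follow-up concentration-response for actives.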

[6] = test system: guinea pig Leukotriene B4 Receptor (LTB4), gene 100379538; assay: NVS_GPCR_gLTB4: NovaScreen (NVS) G Protein-Coupled Receptor Assay for guinea pig Leukotriene B4 Receptor (LTB4) (AID 2283247)
Outline: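 Membranes from guinea pig spleen incubated 2 h with radioligand and compound; bound counts measured by filtration and scintillation. Screened first at 25 uM in duplicate, then actives titrated to a 50 uM top concentration relative to DMSO.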

[7] = target: human Serotonin, 5-Hydroxytryptamine Receptor 6 (5HT6), HTR6 (gene 3362) (UniProt P50406); assay: NVS_GPCR_h5HT6: NovaScreen (NVS) G Protein-Coupled Receptor Assay for human Serotonin, 5-Hydroxytryptamine Receptor 6 (5HT6) (AID 2283253)
Outline: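 Filter scintillation counting of radioligand displacement from HEK293-expressed 5HT6, 1 hour post-dose, with loss of signal relative to DMSO. Single 25 uM duplicates first, with concentration series for confirmation.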

[8] = target: guinea pig Leukotriene D4 Receptor (LTD4), CYSLTR1 (gene 100135514) (UniProt Q2NNR5); assay: NVS_GPCR_gLTD4: NovaScreen (NVS) G Protein-Coupled Receptor Assay for guinea pig Leukotriene D4 Receptor (LTD4) (AID 2283248)
Outline: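 Guinea pig lung membrane preparation; bound radioligand measured by filter scintillation after 1 h, loss of signal versus DMSO marking displacement. Compounds tested at 25 uM in duplicate, hits retested to max 50 uM.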

[9] = NVS_GPCR_bNPY_NonSelective: NovaScreen (NVS) G Protein-Coupled Receptor Assay for bovine Neuropeptide Y (NPY) Receptor, Non-selective Binding (AID 2283245)
Experimental: NVS_GPCR_bNPY_NonSelective is a biochemical, single-readout assay that uses extracted gene-proteins from Bovine hippocampal membranes in a tissue-based cell-free assay. Measurements were taken 1 hour after chemical dosing in a 96-well plate.NVS_GPCR_bNPY_NonSelective is one of one assay component(s) measured or calculated from the NVS_GPCR_bNPY_NonSelective assay. It is designed to make measurements of radioligand binding, a form of binding reporter, as detected with scintillation counting signals by Filter-based radiodetection technology.Data from the assay component NVS_GPCR_bNPY_NonSelective was analyzed into 1 assay endpoint. This assay endpoint, NVS_GPCR_bNPY_NonSelective, was analyzed in the positive analysis fitting direction relative to DMSO as the negative control and baseline of activity. Using a type of binding reporter, loss-of-signal activity can be used to understand changes in the binding as they relate to the gene NPY. Furthermore, this assay endpoint can be referred to as a primary readout, because the performed assay has only produced 1 assay endpoint. To generalize the intended target to other relatable targets, this assay endpoint is annotated to the gpcr intended target family, where the subfamily is rhodopsin-like receptor. […]

[10] = test system: bovine Histamine 1 Receptor (H1), gene 281231; assay: NVS_GPCR_bH1: NovaScreen (NVS) G Protein-Coupled Receptor Assay for bovine Histamine 1 Receptor (H1) (AID 2283246)
Outline: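 Hits from a 25 uM duplicate primary screen were retested in concentration series (top 50 uM); binding measured as scintillation-counted displacement of radioligand from bovine cerebellar membranes after 1 h, normalised to DMSO.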

Chain of guinea pig Opioid, Kappa 1 Receptor (OpiateK), OPRK1 (gene 100135587) (P41144 whole entry, looked up): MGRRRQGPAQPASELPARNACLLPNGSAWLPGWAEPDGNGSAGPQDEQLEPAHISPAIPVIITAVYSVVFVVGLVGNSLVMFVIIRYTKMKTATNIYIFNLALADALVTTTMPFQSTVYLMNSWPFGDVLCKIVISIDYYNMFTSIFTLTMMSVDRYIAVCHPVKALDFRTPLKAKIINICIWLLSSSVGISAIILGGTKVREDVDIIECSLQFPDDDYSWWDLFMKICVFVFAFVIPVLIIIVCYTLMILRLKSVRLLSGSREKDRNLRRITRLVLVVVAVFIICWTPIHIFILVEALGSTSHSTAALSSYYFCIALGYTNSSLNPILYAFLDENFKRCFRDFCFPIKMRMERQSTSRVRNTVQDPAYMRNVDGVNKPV
Chain of human Serotonin, 5-Hydroxytryptamine Receptor 6 (5HT6), HTR6 (gene 3362) (P50406 whole entry, looked up): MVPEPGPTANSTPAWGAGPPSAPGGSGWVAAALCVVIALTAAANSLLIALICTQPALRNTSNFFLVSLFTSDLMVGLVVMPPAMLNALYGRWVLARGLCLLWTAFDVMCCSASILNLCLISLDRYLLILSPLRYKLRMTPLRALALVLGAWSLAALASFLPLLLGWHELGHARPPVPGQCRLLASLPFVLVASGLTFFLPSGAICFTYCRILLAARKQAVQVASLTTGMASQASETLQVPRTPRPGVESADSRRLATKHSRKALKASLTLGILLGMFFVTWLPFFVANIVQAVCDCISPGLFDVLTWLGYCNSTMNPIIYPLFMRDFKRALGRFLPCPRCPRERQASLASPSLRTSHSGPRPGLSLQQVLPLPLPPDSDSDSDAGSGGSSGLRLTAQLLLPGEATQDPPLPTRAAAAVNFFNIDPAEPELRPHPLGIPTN
Chain of Adenosine receptor A1 (Bos taurus) (P28190 whole entry, looked up): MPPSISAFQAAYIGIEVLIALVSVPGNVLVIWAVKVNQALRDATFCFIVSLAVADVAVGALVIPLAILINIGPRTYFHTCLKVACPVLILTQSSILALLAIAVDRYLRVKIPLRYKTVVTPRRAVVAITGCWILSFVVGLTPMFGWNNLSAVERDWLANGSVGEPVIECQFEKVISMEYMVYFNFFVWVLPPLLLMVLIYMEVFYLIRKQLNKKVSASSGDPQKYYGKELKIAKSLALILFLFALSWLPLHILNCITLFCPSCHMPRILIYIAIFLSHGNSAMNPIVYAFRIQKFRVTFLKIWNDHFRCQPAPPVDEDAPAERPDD
Chain of bovine Dopamine Receptor (DR), Non-selective Binding, DRD1 (gene 281125) (Q95136 whole entry, looked up): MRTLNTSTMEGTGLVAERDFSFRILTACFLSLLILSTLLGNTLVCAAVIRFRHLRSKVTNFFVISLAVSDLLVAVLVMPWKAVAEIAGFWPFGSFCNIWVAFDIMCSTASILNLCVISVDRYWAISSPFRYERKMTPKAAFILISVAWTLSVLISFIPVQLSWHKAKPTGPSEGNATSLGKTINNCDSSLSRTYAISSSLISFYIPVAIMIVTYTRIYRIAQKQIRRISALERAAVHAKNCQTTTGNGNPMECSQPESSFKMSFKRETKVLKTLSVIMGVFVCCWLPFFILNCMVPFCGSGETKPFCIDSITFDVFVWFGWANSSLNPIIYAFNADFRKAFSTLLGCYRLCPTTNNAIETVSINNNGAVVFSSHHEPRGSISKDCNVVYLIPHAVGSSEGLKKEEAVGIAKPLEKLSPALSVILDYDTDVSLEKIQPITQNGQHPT
Chain of human Serotonin, 5-Hydroxytryptamine Receptor 2A (5HT2A), HTR2A (gene 3356) (P28223 whole entry, looked up): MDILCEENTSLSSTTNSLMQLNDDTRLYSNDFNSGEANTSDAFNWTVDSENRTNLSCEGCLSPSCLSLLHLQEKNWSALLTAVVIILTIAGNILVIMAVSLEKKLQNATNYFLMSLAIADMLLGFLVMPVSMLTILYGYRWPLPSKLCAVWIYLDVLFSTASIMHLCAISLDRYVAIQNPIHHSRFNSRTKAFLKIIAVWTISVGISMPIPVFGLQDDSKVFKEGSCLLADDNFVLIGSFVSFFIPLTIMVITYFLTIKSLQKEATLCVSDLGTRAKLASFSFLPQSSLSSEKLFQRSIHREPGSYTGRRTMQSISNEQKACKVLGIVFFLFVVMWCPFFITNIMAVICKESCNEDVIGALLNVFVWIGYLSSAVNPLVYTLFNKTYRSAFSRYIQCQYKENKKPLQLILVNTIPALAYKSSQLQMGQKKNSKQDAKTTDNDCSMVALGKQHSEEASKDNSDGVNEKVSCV
Chain of guinea pig Leukotriene D4 Receptor (LTD4), CYSLTR1 (gene 100135514) (Q2NNR5 whole entry, looked up): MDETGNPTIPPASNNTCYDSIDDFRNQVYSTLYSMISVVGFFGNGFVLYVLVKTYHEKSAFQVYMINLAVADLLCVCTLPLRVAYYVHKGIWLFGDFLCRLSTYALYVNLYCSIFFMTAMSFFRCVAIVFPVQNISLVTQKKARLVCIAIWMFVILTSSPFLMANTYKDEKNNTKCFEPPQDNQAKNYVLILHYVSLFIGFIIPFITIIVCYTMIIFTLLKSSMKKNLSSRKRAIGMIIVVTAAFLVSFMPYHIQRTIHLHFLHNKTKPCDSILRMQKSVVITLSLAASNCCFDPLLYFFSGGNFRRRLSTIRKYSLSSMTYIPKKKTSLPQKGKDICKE

CN(C)C(=O)NC1(c2ccccc2)CCN(CC[C@@]2(c3ccc(F)c(F)c3)CN(C(=O)c3ccccc3)CCO2)CC1
AC50 [1]: 6.51 µM (active)
outcome [2]: inactive
AC50 [3]: 13.1 µM (active)
outcome [4]: inactive
AC50 [5]: 3.94 µM (active)

O=Cc1ccccc1C=O
outcome [6]: inactive
AC50 [5]: 9.81 µM (active)

CC(=O)O
outcome [3]: inactive

CSc1ccc(Oc2ccc(S(N)(=O)=O)cc2CN(C)C)cc1C
AC50 [3]: 13.4 µM (active)
AC50 [5]: 13.5 µM (active)
AC50 [7]: 2.79 µM (active)

O=C(O)c1[nH]n(-c2ccc(S(=O)(=O)O)cc2)c(=O)c1N=Nc1ccc(S(=O)(=O)O)cc1
AC50 [5]: 43.3 µM (active)

CCCCCCCCCCCCCCOS(=O)(=O)O
AC50 [8]: 9.7 µM (active)
AC50 [4]: 25 µM (active)
AC50 [7]: 39.1 µM (active)

NC(=Nc1ccccc1)Nc1ccccc1
outcome [4]: inactive
AC50 [5]: 25 µM (active)

O=C1CCCCC1
outcome [5]: inactive

CCc1cc(C2=C(C(=O)O)N(c3ccccc3C(F)(F)F)S(=O)(=O)c3ccccc32)cc2c1OCO2
AC50 [6]: 3.48 µM (active)
outcome [5]: inactive

C#CC(O)C(CC)CCCC (stereo not drawn)
AC50 [6]: 2.8 µM (active)

CN(C)C(=O)NC1(c2ccccc2)CCN(CCC[C@]2(c3ccc(Cl)c(Cl)c3)CCCN(C(=O)c3ccccc3)C2)CC1
AC50 [1]: 1.3 µM (active)
outcome [2]: inactive
outcome [9]: inactive
outcome [3]: inactive
AC50 [4]: 5.86 µM (active)
AC50 [5]: 3.56 µM (active)

Cc1cc(SC2=C(O)C[C@@](CCc3ccc(N)cc3)(C(C)C)OC2=O)c(C(C)(C)C)cc1CO
outcome [2]: inactive

Cc1occc(=O)c1O
outcome [3]: inactive

CCC(C)N(C)C(=O)c1cc2ccccc2c(-c2ccccc2Cl)n1 (stereo not drawn)
outcome [3]: inactive
AC50 [5]: 1.91 µM (active)

CO[C@@H]1COCC[C@@H]1N[C@@H]1CC[C@@](C(=O)N2CCc3ncc(C(F)(F)F)cc3C2)(C(C)C)C1
outcome [10]: inactive

COc1ccc(OC(F)(F)F)cc1CN[C@H]1CCCN[C@H]1c1ccccc1
AC50 [1]: 8.68 µM (active)
AC50 [10]: 7.82 µM (active)
AC50 [4]: 25 µM (active)
AC50 [5]: 25 µM (active)
AC50 [7]: 9.71 µM (active)

CCc1nc(N)nc(N)c1-c1ccc(Cl)cc1
outcome [4]: inactive

NC=O
outcome [6]: inactive

O=C(O)CN(CC(=O)O)CC(=O)O
outcome [2]: inactive

CC(C)(O)c1ccc(CNC(=O)c2cccnc2Oc2ccc(F)cc2)cc1
AC50 [6]: 4.68 µM (active)
outcome [3]: inactive
outcome [5]: inactive

O=C1OC(c2ccc(O)cc2)(c2ccc(O)cc2)c2ccccc21
AC50 [5]: 4.09 µM (active)

C=CCc1ccc(OC)c(OC)c1
outcome [3]: inactive

CC(N)=O
outcome [3]: inactive

Nc1nc(Cl)nc2c1ncn2[C@H]1C[C@H](O)[C@@H](CO)O1
AC50 [2]: 10.6 µM (active)

CCCCc1nc2cccnc2n1Cc1ccc(-c2ccccc2-c2nnn[nH]2)cc1
AC50 [6]: 10.9 µM (active)
AC50 [5]: 10 µM (active)

O=C(N[C@@H](c1ccccc1)[C@@H]1CCCCN1)c1cccc(C(F)(F)F)c1Cl
AC50 [1]: 25 µM (active)
AC50 [3]: 25 µM (active)
outcome [4]: inactive
AC50 [5]: 0.641 µM (active)

CCCC[C@H]1CN(CC2CCOCC2)C(=O)OC12CCN(C1(C)CCN(C(=O)c3c(C)ncnc3C)CC1)CC2
AC50 [4]: 3.04 µM (active)

CCN(CC)CCOc1ccc(C(=C(Cl)c2ccccc2)c2ccccc2)cc1
AC50 [1]: 14.2 µM (active)
AC50 [9]: 30 µM (active)
AC50 [4]: 4.82 µM (active)
outcome [5]: inactive
AC50 [7]: 5.6 µM (active)

CC1(C)C(=O)NC(=O)N1CO
outcome [7]: inactive

CN(C)CCCN1c2ccccc2Sc2ccc(Cl)cc21
outcome [10]: inactive
AC50 [4]: 1.66 µM (active)
AC50 [5]: 10.1 µM (active)
